Source: PubChem BioAssay
Active and inactive are the calls of the source. Unless noted, no rule for the calls is given here.

Key:
[1] = resazurin metabolic signal in HepG2 cells – cell-based, resazurin fluorescence, 24 h, PK04 Diversity Set, profiling panel (AID 1172); conditions: HepG2 viability, higher = more signal
[2] = budding yeast growth changes without added modifier – OD600, strain BY4716, 24 h, basal condition, primary screen (AID 1173); conditions: S. cerevisiae BY4716 growth, OD600, 24 h; higher = more signal, called active from +8 up or from −8 down
[3] = viability profiling in MM1S myeloma cells – cell-based, resazurin fluorescence, basal, 24 h, PK04 Diversity Set, profiling panel (AID 1174); conditions: higher = more signal, called active from +8 up or from −8 down;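 also: MM1S multiple myeloma cell line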
[4] = target: Dihydroorotate dehydrogenase (quinone), mitochondrial (Plasmodium falciparum (isolate 3D7)) (UniProt Q08210); assay: inhibition of P. falciparum DHODH – biochemical, C-terminal His tag, absorbance 600 nm, primary screen (AID 1175); conditions: PfDHODH enzyme, DCIP absorbance 600 nm; higher = more signal, called active from +8 up or from −8 down;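 also: recombinant parasite enzyme with a five histidine tag at its C terminus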
[5] = inhibition of PAO1 biofilm formation – strain PAO1, LB-PBS medium, absorbance 600 nm, primary screen (AID 1176); conditions: P. aeruginosa PAO1 growth/biofilm, A600, 12 h; higher = more signal
[6] = growth modulation of vineyard yeast isolate – strain RM11-1a, OD600, basal, 24 h, primary screen (AID 1177);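 also: cultures grown under basal conditions with no added stressor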; conditions: S. cerevisiae RM11-1a growth, OD600, 24 h; higher = more signal, called active from +8 up or from −8 down
[7] = growth of efflux-deficient E. coli DRC39 – strain DRC39, OD650, 24 h, E. coli filamentation inducers, primary screen (AID 1178);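 also: growth measured as culture turbidity by optical density at 650 nm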; conditions: E. coli DRC39 acrAB, higher = more signal, called active from +8 up or from −8 down
[8] = growth of efflux-deficient E. coli DRC39 – strain DRC39, OD650, 48 h, E. coli filamentation inducers, primary screen (AID 1179);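 also: screen aims at cell division blockers that make cells filament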; conditions: E. coli DRC39 delta-acrAB growth, higher = more signal, called active from +8 up or from −8 down
[9] = viability profiling in RPMI8226 myeloma cells – cell-based, resazurin fluorescence, basal, 24 h, PK04 Diversity Set, profiling panel (AID 1180); conditions: higher = more signal;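 also: RPMI8826 multiple myeloma cell line at 5000 cells per well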
[10] = target: E3 ubiquitin-protein ligase XIAP (Homo sapiens) (UniProt P98170); assay: small molecules binding XIAP protein – biophysical, small-molecule microarray, fluorescence 635 nm, primary screen (AID 1181); conditions: higher = more signal;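 also: score merges 667 nm emission and signal to noise over triplicate slides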
[11] = system: XIP peptide (Xip251-270) binding; assay: XIP fragment 251-270 binding compounds – biochemical, small-molecule microarray, fluorescence 635/667 nm, 0.1 µg/mL protein, primary screen (AID 1182); conditions: fluorescent protein binding, 635 nm, higher = more signal, called active from +8 up or from −8 down
XIP peptide (Xip251-270) = assay: compounds binding XIP fragment 251-270 – biochemical, small-molecule microarray, fluorescence 635/667 nm, 0.5 µg/mL protein, primary screen (AID 1183); conditions: fluorescence 635 nm, higher = more signal
[12] = blood-stage malaria parasite viability loss – strain 3D7, DAPI fluorescence, 100 nL, primary screen (AID 1184);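 also: parasites grown inside human red blood cells in medium with human serum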; conditions: P. falciparum 3D7 growth, 3 d, higher = more signal
[13] = target: Homeobox protein Hox-A13 (Mus musculus) (UniProt Q62424); assay: disruptors of Hoxa13 oligonucleotide interaction – biochemical, fluorescence polarization, labeled oligonucleotide, primary screen (AID 1185); conditions: Hoxa13:DNA binding, 15 min, higher = more signal, called active from +8 up or from −8 down
[14] = blockers of DNA damage checkpoint Chk1 activation – imaging, HeLa, hydroxyurea, phospho-Chk1 antibody, percent positive cells, primary screen (AID 1186); conditions: hydroxyurea-induced phospho-Chk1 immunofluorescence imaging, higher = more signal
[15] = blockers of DNA damage checkpoint Chk1 activation – imaging, HeLa, hydroxyurea, phospho-Chk1 nuclear intensity, primary screen (AID 1187); conditions: hydroxyurea-induced phospho-Chk1 immunofluorescence imaging, higher = more signal

Dihydroorotate dehydrogenase (quinone), mitochondrial (Plasmodium falciparum (isolate 3D7)), sequence (Q08210 whole entry, looked up): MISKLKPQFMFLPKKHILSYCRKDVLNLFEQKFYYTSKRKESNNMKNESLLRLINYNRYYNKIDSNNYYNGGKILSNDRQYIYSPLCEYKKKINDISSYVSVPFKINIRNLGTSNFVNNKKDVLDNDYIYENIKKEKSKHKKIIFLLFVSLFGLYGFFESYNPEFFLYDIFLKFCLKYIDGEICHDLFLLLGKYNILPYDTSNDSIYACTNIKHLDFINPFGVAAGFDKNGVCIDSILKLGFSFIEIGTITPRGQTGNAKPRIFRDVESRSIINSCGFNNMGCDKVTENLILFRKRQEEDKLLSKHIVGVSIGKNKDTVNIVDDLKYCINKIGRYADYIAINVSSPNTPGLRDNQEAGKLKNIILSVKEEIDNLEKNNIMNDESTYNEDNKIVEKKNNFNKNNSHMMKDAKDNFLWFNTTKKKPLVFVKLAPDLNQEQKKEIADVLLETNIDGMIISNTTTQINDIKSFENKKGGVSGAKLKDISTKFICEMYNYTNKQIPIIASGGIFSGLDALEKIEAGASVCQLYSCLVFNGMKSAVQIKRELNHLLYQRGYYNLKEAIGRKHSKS
Homeobox protein Hox-A13 (Mus musculus), sequence (Q62424 whole entry, looked up): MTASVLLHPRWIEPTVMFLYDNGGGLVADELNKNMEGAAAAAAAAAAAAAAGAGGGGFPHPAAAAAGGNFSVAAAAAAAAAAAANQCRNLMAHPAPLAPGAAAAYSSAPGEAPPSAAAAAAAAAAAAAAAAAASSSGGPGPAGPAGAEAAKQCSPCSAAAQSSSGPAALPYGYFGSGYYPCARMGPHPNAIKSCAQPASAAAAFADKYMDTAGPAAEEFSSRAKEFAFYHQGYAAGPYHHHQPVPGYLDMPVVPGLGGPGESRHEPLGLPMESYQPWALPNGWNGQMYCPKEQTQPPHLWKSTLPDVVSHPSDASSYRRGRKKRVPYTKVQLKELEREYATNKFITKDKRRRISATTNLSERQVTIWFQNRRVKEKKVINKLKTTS
E3 ubiquitin-protein ligase XIAP (Homo sapiens), sequence (P98170 whole entry, looked up, the tested form may be a part): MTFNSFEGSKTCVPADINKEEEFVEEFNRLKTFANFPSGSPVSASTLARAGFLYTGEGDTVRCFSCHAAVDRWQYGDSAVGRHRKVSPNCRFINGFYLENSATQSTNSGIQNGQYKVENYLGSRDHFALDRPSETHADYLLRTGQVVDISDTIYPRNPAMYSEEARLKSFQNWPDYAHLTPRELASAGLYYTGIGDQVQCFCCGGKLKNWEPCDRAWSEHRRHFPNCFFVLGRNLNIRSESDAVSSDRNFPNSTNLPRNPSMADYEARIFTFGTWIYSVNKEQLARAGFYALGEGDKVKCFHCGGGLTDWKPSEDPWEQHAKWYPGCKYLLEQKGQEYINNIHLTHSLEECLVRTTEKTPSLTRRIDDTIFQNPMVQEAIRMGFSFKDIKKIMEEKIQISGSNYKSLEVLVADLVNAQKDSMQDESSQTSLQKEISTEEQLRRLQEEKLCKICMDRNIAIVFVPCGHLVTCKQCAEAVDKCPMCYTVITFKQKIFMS

SMILES	z-score [1]	z-score [2]	z-score [3]	composite z-score [4]	z-score [5]	z-score [6]	z-score [7]	z-score [8]	z-score [9]	composite z-score [10]	composite z-score [11]	composite z-score (XIP peptide (Xip251-270))	z-score [12]	z-score [13]	z-score [14]	z-score [15]
CC(=O)n1cc(C(O)C2C=CC3C(=O)NC(=O)C3N2Nc2ccccn2)c2ccccc21 (centres undefined)	-1.3	0.627 (inactive)	-1.67 (inactive)	0.496 (inactive)	1.33 (inactive)	0.605 (inactive)	-0.641 (inactive)	-0.109 (inactive)	-1.31	0.07	-0.251 (inactive)	0.785	0.249	-2.99 (inactive)	0.5 (inactive)	-0.392 (inactive)
COc1ccc(C(O)C2C=CC3C(=O)N(C)C(=O)C3N2N(c2ccccc2)c2ccccc2)c2ccccc12 (centres undefined)	-1	0.618 (inactive)	-1.57 (inactive)	0.231 (inactive)	0.447 (inactive)	0.588 (inactive)	-0.546 (inactive)	-0.225 (inactive)	-1.14	0.239	0.742 (inactive)	0.763	0.889	-2.84 (inactive)	0.436 (inactive)	0.15 (inactive)
NC(=O)N1C(=O)C2C(C1=O)C1C=C(CCCO)C2C(C2CC2)N1Cc1cc2c(cc1Br)OCO2 (centres undefined)	-0.437	-1.85 (inactive)	-0.264 (inactive)	-0.659 (inactive)	-0.778 (inactive)	-0.492 (inactive)	-0.298 (inactive)	-0.562 (inactive)	-0.46	0.0479	-0.0845 (inactive)	-0.102	1.74	-7.26 (inactive)	0.207 (inactive)	0.727 (inactive)
COc1ccc(NC(=O)O[C@H]2[C@H](OC(=O)c3cc4ccccc4[nH]3)[C@@H](OC(=O)c3cc4ccccc4[nH]3)[C@@H](OC)O[C@@H]2CO)cc1	-1.08	-0.302 (inactive)	-1.68 (inactive)	-0.558 (inactive)	0.305 (inactive)	-0.575 (inactive)	1.13 (inactive)	1.53 (inactive)	-1.69	0.103	1.54 (inactive)	-0.135	-2.16	-3.86 (inactive)	-0.335 (inactive)	-0.331 (inactive)
CCCCCCc1nc(-c2ccc(-c3ccc(Cl)c(Cl)c3)o2)cc2c1[Si](C(C)C)(C(C)C)O[C@H]2c1ccccc1	1.32	-0.911 (inactive)	0.551 (inactive)	-0.206 (inactive)	-0.771 (inactive)	-0.361 (inactive)	0.708 (inactive)	0.447 (inactive)	0.0719	-0.0641	2.93 (inactive)	0.393	-1.3	-1.4 (inactive)	-0.682 (inactive)	-0.449 (inactive)
N#Cc1ccc(C(O)C2C=CC3C(=O)N(c4ccccc4)C(=O)C3N2Nc2ccccc2F)cc1 (centres undefined)	1.46	-2.13 (inactive)	0.55 (inactive)	0.775 (inactive)	0.0083 (inactive)	-0.402 (inactive)	-0.227 (inactive)	0.692 (inactive)	0.148	0.205	0.339 (inactive)	0.749	-0.85	-3.57 (inactive)	-0.395 (inactive)	-0.0743 (inactive)
C=C(CCCC)C(=O)CC[C@@H](OC(C)=O)c1ccc(CO)o1	0.519	-12.9 (active)	0.292 (inactive)	-8.56 (active)	1.27 (inactive)	-0.944 (inactive)	0.435 (inactive)	0.339 (inactive)	0.624	0.151	0.247 (inactive)	0.337	-0.201	-3.66 (inactive)	0.593 (inactive)	0.245 (inactive)
COc1ccc(C(=O)Nc2cccc(CN3C(=O)[C@]4(O[C@H](CCn5cc(CCO)nn5)[C@@H]([Si](C)(C)c5ccc(OC)cc5)[C@@H]4C)c4ccccc43)c2)cc1	-6.31	-7.34 (inactive)	-9.11 (active)	2.2 (inactive)	1.12 (inactive)	4 (inactive)	0.216 (inactive)	-0.883 (inactive)	-6.19	-0.173	-0.16 (inactive)	0.249	-2.72	-4.83 (inactive)	-0.745 (inactive)	-2.04 (inactive)
CCCCCN1CC=CC23O[C@@H]4C=CCOC(=O)[C@@H]4[C@H]2C(=O)N(C(C)CO)[C@@H]3C1=O (some centres undefined)	0.0677	-0.738 (inactive)	-0.278 (inactive)	-0.478 (inactive)	0.77 (inactive)	-1.16 (inactive)	-0.232 (inactive)	-0.443 (inactive)	0.003	-0.269	0.379 (inactive)	-0.0756	0.795	-4.96 (inactive)	0.719 (inactive)	0.149 (inactive)
CC1CC/C=C\[C@H]2OC34C=CCN(c5ccc6ccccc6c5)C(=O)[C@H]3N(CCO)C(=O)[C@@H]4C2C(=O)O1 (some centres undefined)	-0.854	-0.635 (inactive)	-1.03 (inactive)	-0.509 (inactive)	0.826 (inactive)	-0.471 (inactive)	-0.726 (inactive)	-0.867 (inactive)	0.0886	0.0728	0.866 (inactive)	0.492	-0.607	-5.51 (inactive)	-0.209 (inactive)	-0.434 (inactive)
O=C(O)C1N=C(c2ccc(OCCCO)cc2)N(c2ccccc2)O1 (centres undefined)	-0.0554	0.0427 (inactive)	-0.258 (inactive)	-0.928 (inactive)	-0.469 (inactive)	0.0613 (inactive)	-0.351 (inactive)	0.46 (inactive)	-0.219	-0.22	1.77 (inactive)	0.852	-0.112	-2.98 (inactive)	-0.259 (inactive)	-0.229 (inactive)
COC(=O)[C@@]1(Cc2ccccc2)[C@H]2c3cc(C(=O)N4CCCC4)n(Cc4c(CO)[nH]cc(C)c4=O)c3C[C@H]2CN1C(=O)c1ccccc1	-0.789	1.01 (inactive)	-0.74 (inactive)	0.255 (inactive)	0.287 (inactive)	0.624 (inactive)	-0.384 (inactive)	0.156 (inactive)	-0.467	0.406	-0.528 (inactive)	0.704	-1.46	-5.81 (inactive)	0.754 (inactive)	0.672 (inactive)
COC(=O)[C@@]1(Cc2ccc(OC)cc2)[C@H]2c3cc(C(=O)N(C)C)n(Cc4ccc(C(F)(F)F)nc4)c3C[C@H]2CN1C(=O)c1ccccc1	0.133	0.794 (inactive)	-0.312 (inactive)	-0.224 (inactive)	-0.0019 (inactive)	0.44 (inactive)	-0.22 (inactive)	-0.18 (inactive)	0.27	0.333	0.233 (inactive)	0.497	0.526	-3.56 (inactive)	0.832 (inactive)	0.858 (inactive)
O=C1O[C@@H](c2ccccc2)[C@@H](c2ccccc2)N2[C@@H](c3ccc(OCCO)cc3)[C@]3(C(=O)Nc4ccc(C#CCCO)cc43)[C@@H](C(=O)NC[C@H](O)c3ccccc3)[C@H]12	0.148	1.49 (inactive)	0.428 (inactive)	1.47 (inactive)	2.78 (inactive)	2.97 (inactive)	0.968 (inactive)	1 (inactive)	0.671	-0.0249	0.0796 (inactive)	0.822	-0.271	-3.67 (inactive)	-0.174 (inactive)	-0.317 (inactive)
C=CCNC(=O)[C@H]1[C@@H]2C(=O)O[C@@H](c3ccccc3)[C@@H](c3ccccc3)N2[C@@H](c2ccc(OCCO)cc2)[C@]12C(=O)Nc1ccc(C#CCC(C(=O)OC)C(=O)OC)cc12	0.47	1.62 (inactive)	-0.447 (inactive)	0.26 (inactive)	2.63 (inactive)	2.22 (inactive)	0.634 (inactive)	-0.115 (inactive)	-2.64	0.0975	1.06 (inactive)	0.635	-2.03	-2.29 (inactive)	0.239 (inactive)	0.514 (inactive)
O=C1O[C@H](c2ccccc2)[C@H](c2ccccc2)N2[C@H]1[C@@H](C(=O)NC[C@H](O)c1ccccc1)[C@]1(C(=O)Nc3ccc(C#CC4=CCCCC4)cc31)[C@H]2c1ccccc1OCCO	-2.02	1.89 (inactive)	-6.77 (inactive)	-0.894 (inactive)	2.9 (inactive)	1.96 (inactive)	-0.561 (inactive)	0.105 (inactive)	-6.5	-0.144	-0.0939 (inactive)	0.203	-0.285	1.5 (inactive)	0.0263 (inactive)	-0.294 (inactive)
O=C1O[C@@H](c2ccccc2)[C@@H](c2ccccc2)N2[C@@H](c3ccccc3OCCO)[C@]3(C(=O)Nc4ccc(C#CC5(O)CCCCCC5)cc43)[C@@H](C(=O)N3CCN(c4ncccn4)CC3)[C@H]12	0.0783	1.62 (inactive)	-1.18 (inactive)	0.937 (inactive)	1.94 (inactive)	4.01 (inactive)	-0.418 (inactive)	0.247 (inactive)	-0.737	0.372	-0.0661 (inactive)	0.661	-2.17	-1.01 (inactive)	-0.0019 (inactive)	0.451 (inactive)
CCCCN1CC=CC23O[C@@H]4C=CCCOC(=O)C4[C@H]2C(=O)N(CCCCCO)[C@@H]3C1=O (some centres undefined)	-0.462	-0.1 (inactive)	-0.401 (inactive)	0.0416 (inactive)	-0.332 (inactive)	-0.308 (inactive)	0.593 (inactive)	0.923 (inactive)	0.769	0.0357	-0.17 (inactive)	0.779	0.474	-4.72 (inactive)	-2.17 (inactive)	-1.9 (inactive)
COCCOC(=O)N1C(=O)[C@@]2(c3cc(C#CC4=CCCCC4)ccc31)[C@H](C(N)=O)[C@H]1C(=O)O[C@H](c3ccccc3)[C@H](c3ccccc3)N1[C@@H]2c1ccc(O)cc1	-0.495	-0.268 (inactive)	-2.03 (inactive)	-1.37 (inactive)	1.37 (inactive)	-1.07 (inactive)	0.273 (inactive)	1.03 (inactive)	-4.15	-0.223	1.79 (inactive)	0.769	0.55	-0.393 (inactive)	-0.371 (inactive)	-0.552 (inactive)
